# Reference: PubChem BioAssay AID1531 (NMMLSC, 2009)
# Out of some 290,000 compounds screened, about 3,300 (1.1%) were called active. The entries come from a sample that favours actives as a whole. Values without a mark were called inactive. Rule as the data show it: active = binding response below about 67% or above about 130%; inconclusive = no clear call, values can overlap the other calls; inactive = in between.
# Biological target: Mitogen-activated protein kinase kinase kinase 2 (Homo sapiens) (UniProt Q9Y2U5)
# Assay: wildtype MEKK2 PB1-MEK5 interaction, increase or decrease – biochemical, multiplex bead flow cytometry, Alexa488-MEK5, primary screen (AID 1531)
# Details: Alexa488-MEK5 binding to MEKK2 WT, at 10 µM, actives lie on both sides
row,Structure (SMILES),binding response (% of control)
1,Cc1nc2ccccc2nc1N/N=C/c1ccc(O)cc1O,101%
2,Cc1cccc(-c2nc3ccc(C(=O)NCCN4CCN(C)CC4)cc3nc2-c2cccc(C)c2)c1,156% (active)
3,CCOc1ccccc1C1CC(c2cccc(NS(C)(=O)=O)c2)=NN1C(=O)c1ccccc1 (stereo not drawn),100%
4,O=C(Nc1ccc(C(=O)N2CCOCC2)cc1)Nc1cccc(C(F)(F)F)c1,102%
5,Cc1cccc(Nc2nc(NCCO)nc(N3CCCC3)n2)c1,109%
6,CC1(C)S[C@@H]2[C@H](NC(=O)COc3ccccc3)C(=O)N2C1C(=O)OCc1ccccc1 (stereo partly drawn),93%
7,CC(C)(c1ccccc1)c1ccc(OCCN)cc1,117%
8,COc1ccc(Cn2c(=S)[nH]c3cc(C(=O)NCCCN4CCOCC4)ccc3c2=O)cc1,115%
9,O=C(NC1CCN(Cc2ccccc2)CC1)c1ccc(Oc2cc(Cl)cc(Cl)c2)o1,142% (active)
10,CCN1C(=O)N[C@@H](CCc2ccccc2)C(C(=O)OC)=C1C,94%
11,Cc1ccc(OCc2nc3ccccc3n2C)cc1,103%
12,O=C1CCNCCN1[C@H](CO)Cc1ccccc1,110%
13,CC(=O)NCCc1ccc(S(=O)(=O)Nc2ccc(C)c(S(=O)(=O)N3CCOCC3)c2)cc1,103%
14,COC(=O)c1c(NC(=O)COc2ccc(Cl)cc2Cl)sc2c1CC(C)(C)NC2(C)C,147% (active)
15,Cc1c(CN2CCC(CO)(CCOc3ccccc3)CC2)[nH]c2ccc(Cl)cc12,227% (active)
16,CC1(C)C2CC[C@]3(C)C(CC=C4[C@@H]5C[C@@](C)(CO)CC[C@]5(C(=O)O)CC[C@]43C)[C@@]2(C)CC[C@@H]1O (stereo partly drawn),105%
17,COc1ccccc1NC(=O)c1ccc(N2CC3CC(C2)c2cccc(=O)n2C3)c(NC(=O)c2cccnc2)c1 (stereo not drawn),105%
18,CC(=O)N[C@H]1[C@H]([C@H](O)[C@H](O)CO)OC(C(=O)O)=C[C@@H]1O,106%
19,Cc1ccc(NC(=O)COc2ccc(-n3ccnc3)cc2)cc1Cl,153% (active)
20,CN(Cc1ccccc1)CC(O)COc1ccc(CNCc2cc3ccccc3s2)cc1 (stereo not drawn),138% (active)
21,CCCc1cc(=O)[nH]c(SCC(=O)N2C(C)CCCC2C)n1 (stereo not drawn),113%
22,COc1cccc(N(CC(=O)NC2CCCCCC2)S(=O)(=O)c2ccccc2)c1,111%
23,O=C(CCl)NNc1nc(-c2ccccc2)c2cc(Cl)ccc2n1,102%
24,CCOC(=O)C1Nc2ccc(C(F)(F)F)cc2C2C=CCC12 (stereo not drawn),98%
25,CCCC1=Nc2cc(C(=O)NCc3ccco3)ccc2Sc2ccccc21,98%

row,Structure (SMILES),binding response (% of control)
1,OCCNc1nc(Nc2ccc(Cl)c(Cl)c2)nc2ccccc12,150% (active)
2,O=S(=O)(Cc1nnnn1-c1ccccc1)c1ccccc1,108%
3,CC(=O)N1c2ccc(S(=O)(=O)N3CCCC(C(=O)Nc4cccc(F)c4)C3)cc2CC1C (stereo not drawn),106%
4,CCOC(=O)c1c(-c2ccccc2)oc2cc(Br)c(O)c(C=O)c12,94%
5,CCCOc1ccc(C(=O)C(CCC(CNCC)C(=O)c2ccc(OCCC)cc2)CNCC)cc1 (stereo not drawn),188% (active)
6,COc1ccccc1NC(=S)N1CCN(c2ccc(F)cc2)CC1,16% [inhibitor] (active)
7,Cc1cc(C)cc(N(CC(=O)N2CC=C(c3ccccc3)CC2)S(=O)(=O)c2c(C)noc2C)c1,112%
8,C#CC(C)(C)NC(=O)CSc1nc2c(c(=O)n(C)c(=O)n2C)n1CCCC,106%
9,O=C1CC(N2CCN(c3ccc(F)cc3)CC2)C(=O)N1c1ccccc1 (stereo not drawn),101%
10,COc1ccc(S(=O)(=O)NC(C)C(=O)NCc2ccncc2)cc1Cl (stereo not drawn),98%
11,Cc1nn(CC(=O)NCCc2ccccc2)c(=O)c2cc3occc3n12,111%
12,CCCn1c(=N)n(CC(=O)c2ccc(Cl)c(Cl)c2)c2ccccc21,139% (active)
13,Cc1ccc2c(c1)N(CC(=O)NCCCN1CCCCC1)C(=O)c1cccnc1O2,106%
14,O=C(NCCc1ccc(Cl)cc1)C1CC(=O)N(C2CCCCC2)C1 (stereo not drawn),98%
15,CCCCNC(=O)N(O)C1N(/N=C/c2ccccc2O)C(=S)SC1(C)C (stereo not drawn),101%
16,COc1cccc(CNC(=O)Cc2csc(Nc3nc(=S)[nH]c4ccccc34)n2)c1,90%
17,COc1ccc(CCNCc2c(-c3ccccc3)n(C)c3ccccc23)cc1,131%
18,Cc1nc(N=C(N)N)nc2c(C)cccc12,145% (active)
19,CN(C)S(=O)(=O)c1ccc2oc(SCC(=O)Nc3ccccc3F)nc2c1,99%
20,O=C(COc1cc2oc(=O)c3c(c2cc1Cl)CCC3)NCCCN1CCOCC1,100%
21,COc1ccc(-c2nc3c(s2)CCc2onc(-c4ccc(Br)cc4)c2-3)cc1,95%
22,COc1ccc2nc(C)cc(Nc3cccc(C(=O)O)c3)c2c1,110%
23,COc1ccc(NC(=O)CN2C(=O)COc3ccc(S(=O)(=O)N4CCOCC4)cc32)cc1,97%
24,Cc1cccc2sc(N(CCCN(C)C)C(=O)CCS(=O)(=O)c3ccccc3)nc12,119%
25,CCC1CCCCN1CCCNC(=O)C1CCC(Cn2c(=O)[nH]c3ccccc3c2=O)CC1 (stereo not drawn),110%

row,Structure (SMILES),binding response (% of control)
1,COc1ccccc1CCNS(=O)(=O)c1cc2c3c(c1)C(C)C(=O)N3CCC2 (stereo not drawn),85%
2,COc1cc(-c2nc(-c3ccncc3)no2)cc(OC)c1OC,-3% [inhibitor] (active)
3,O=C(O)CSc1c2c(nc3cc(C(=O)Nc4cccc(C(F)(F)F)c4)ccc13)CCCC2,105%
4,CC(C)OCCCNC(=O)C1CC(=O)N(C2CCCCCCC2)C1 (stereo not drawn),100%
5,S=C(NCc1ccc(Cl)cc1)NC12CC3CC(CC(C3)C1)C2,160% (active)
6,O=C(CNC(=O)OCc1ccccc1)NC1CCCCNC1=O (stereo not drawn),100%
7,CC(=O)Nc1ccc(Nc2ncnc3c2nnn3Cc2ccccc2Cl)cc1,107%
8,CCN1C(=S)N[C@@H](CCc2ccccc2)[C@H](C(=O)OC)[C@H]1C,98%
9,Cc1c(NC(=O)CSc2cccc3cccnc23)c(=O)n(-c2ccccc2)n1C,99%
10,CCn1cc(C(=O)NCC(=O)NC(C)(C)CO)c(=O)c2cc3c(cc21)OCO3,101%
11,Cc1c(C)c2c(OCC(=O)NCCCO)cc3c(c2oc1=O)CCC(C)(C)O3,99%
12,CCOC(=O)c1ccc(NC(=O)c2c(NCc3ccccc3)[nH]c(=O)[nH]c2=O)cc1,102%
13,COc1ccc(OCCCCN2CCC(C)CC2)cc1,106%
14,O=C(COc1ccc(Cl)cc1)Nc1ccc2c(c1)OCO2,100%
15,NC(N)=N/N=C/c1ccc(Cl)c([N+](=O)[O-])c1,109%
16,CN(CC(=O)O)S(=O)(=O)c1ccc2oc3ccccc3c2c1,110%
17,Cc1cc([N+](=O)[O-])ccc1NC(=O)c1ccc(NC(=O)C(C)C)cc1,101%
18,COc1ccc(SC[C@H](Cc2ccccc2)N2CCN(CCc3ccccc3)CCC2=O)cc1,158% (active)
19,CC(=O)N1c2ccc(S(=O)(=O)N3CCC(C(=O)N4CCN(c5ccccc5)CC4)CC3)cc2CC1C (stereo not drawn),102%
20,COc1ccc2c(c1)c(C(=O)N/N=C/c1cccs1)c(C)n2C,99%
21,CCC1CCCCN1CCCNC(=O)Cn1nc(-c2ccccc2)ccc1=O (stereo not drawn),108%
22,CN1CCN(CCCNC(=O)c2ccc(/C=C3\Oc4ccccc4N(Cc4ccc(Cl)cc4)C3=O)cc2)CC1,171% (active)
23,CCOc1ccc(S(=O)(=O)N(CC(=O)O)c2ccccc2)cc1,6% [inhibitor] (active)
24,O=C(OCC(=O)N1CCN(C(=O)c2ccco2)CC1)c1cccc(O)c1,106%
25,COc1ccc(C(=O)Nc2ccnn2C2CCN(Cc3ccncc3)CC2)cc1,101%

row,Structure (SMILES),binding response (% of control)
1,COc1cc(Br)c(-c2sc(Nc3ccccc3)n[n+]2-c2ccccc2)cc1OC,152% (active)
2,CC(C(=O)N1CCN(c2ccccc2F)CC1)c1ccc([N+](=O)[O-])cc1 (stereo not drawn),111%
3,CCOC(=O)C1CCN(C(=O)Cn2nc(C)c3c(C)n(-c4ccccc4)nc3c2=O)CC1,101%
4,CCN1C(=NCC(C)C)N[C@@H](CCc2ccccc2)[C@H](C(=O)NCC(C)C)[C@H]1C,103%
5,COc1ccc(C2CC(c3cccs3)=NN2C(=O)CCC(=O)O)cc1OC (stereo not drawn),108%
6,COc1cccc(CN(C)CC(O)COC(c2ccccc2)c2ccccc2C)c1 (stereo not drawn),150% (active)
7,O=C(COc1ccc2ccc(=O)oc2c1)NCC(O)c1ccccc1 (stereo not drawn),104%
8,CCc1cccc(C)c1NC(=S)N(CCCN1CCN(C)CC1)Cc1cccs1,100%
9,O=C(c1noc2c1CCCC2)N1CCc2ccccc2C1,97%
10,COc1ccccc1C1=CC(=O)CCC1,98%
11,Cc1ccc(NC(=S)NCCc2ccc(Cl)cc2)c(C)c1,111%
12,CN(Cc1ccccc1)C(=O)COc1ccccc1,106%
13,COc1ccc(-c2noc(C(C)NS(=O)(=O)c3ccc(NC(C)=O)cc3)n2)cc1 (stereo not drawn),95%
14,CCC(=C/c1sc2ccc3ccccc3c2[n+]1C)/C=C1\Sc2ccc3ccccc3c2N1C,9% [inhibitor] (active)
15,CCOc1ccc2nc(N(CCN(C)C)C(=O)c3ccc4ccccc4c3)sc2c1,129%
16,C=CCOc1ccccc1NC(=O)CN1C(=O)CNC1=O,106%
17,CCN(CC)CCCNC(=O)c1ccc2c(=O)n(Cc3ccc4c(c3)OCO4)c(=S)[nH]c2c1,144% (active)
18,Cc1ccc(-c2csc(NCCc3nc4cc(Cl)c(Cl)cc4n3CCOCCO)n2)cc1,105%
19,CCOC(=O)Cc1csc(NC(=O)CSc2ccc(Br)cc2)n1,109%
20,Cc1cc(C)n(CC(O)COc2ccc(C(C)(C)C)cc2)n1 (stereo not drawn),107%
21,CCOC(=O)c1cccc(NC(=O)c2ccc(F)cc2F)c1,105%
22,O=C1CC2(CCCC2)Oc2ccc(Cl)cc21,109%
23,COc1ccc(C2CC(c3cccs3)=NN2c2ccc(F)cc2)cc1OC (stereo not drawn),88%
